# WT yeast gro inh: growth inhibition of WT strain, primary screen, mitochondrial fusion inhibitor project, WT and mutant strains, chemical genetic | mitochondrial fusion phenotypic screen | 190,000 tested, 2.1% active | inhibition, % at 10 µM; in the data active = inhibition above about 58%; tested in S. cerevisiae
# L major viab: Leishmania major promastigote growth inhibition, primary screen; Leishmania major promastigotes, resazurin fluorescence viability; inhibition, % at 10 µM; 200,000 tested, 9% active; AID 1063, 2008; in the data active = inhibition above about 50%;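 also: promastigotes grown with compound for 44 hours at 28 °C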
# CHOP inhibitor: inhibitors of CHOP promoter induction, primary screen, cell-based, unfolded protein response, luciferase reporter. AID 2732, 2010. inhibition, % at 10 µM. CHO-K1 CHOP-promoter luciferase, tunicamycin-induced, 15-18 h. 220,000 tested, 3.8% active;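 active = compounds that reduced the stress-induced luciferase reporter signal by more than about 70% of percent inhibition, limit read from the data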
# Arbovirus anti: antivirals against arbovirus infection, primary screen, cell-based, full library, 10K replicate subset | 200,000 tested, 0.37% active | arbovirus infection cell-based antiviral screen | inhibition, % at 10 µM; in the data active = inhibition above about 30%
# A number is an active result; n = inactive; x = not tested or not shown. Rows were chosen to be rich in hits. Some 12% of all compounds tested hit in one or more screens of this group.
SMILES,WT yeast gro inh,L major viab,CHOP inhibitor,Arbovirus anti
CC/C(C)=N/NC(=S)NCc1ccco1,n,n,n,n
CC1=C(C#N)C(=O)NC(=O)/C1=C\c1ccc(-c2cc(C)c(C)cc2[N+](=O)[O-])o1,n,n,n,34
CC1C2NC(=O)N(Cc3ccccc3)C1(C)Oc1ccccc12 (stereo not drawn),n,n,n,n
COCc1cc(C)nc(OCC(=O)N/N=C/c2ccc(C)o2)c1C#N,n,n,n,n
Cc1ccc(OCc2nnc(SCC(=O)Nc3nccs3)n2-c2ccccc2)cc1C,n,n,75,n
CNC(=S)N(CCc1c(C)[nH]c2ccc(C)cc12)Cc1cc(OC)c(OC)c(OC)c1,n,n,n,n
CCCCOc1ccc(C2CCC(C(C)=O)C(C)C2)cc1 (stereo not drawn),x,x,n,x
O=C(Cn1c(=O)oc2cc(S(=O)(=O)N3CCc4ccccc43)ccc21)NC1CCCC1,n,99,n,n
CC(C)c1ccc(CNC(=O)C(=O)NCCCn2ccnc2)cc1,n,n,n,n
CCOc1ccc(-n2c(=O)c3sccc3n(CC(=O)Nc3cccc(OC)c3)c2=O)cc1,n,n,n,n
Cc1ccccc1OCCn1cc(C(=S)N2CCN(C)CC2)c2ccccc21,n,79,n,n
COc1ccc(NC(=S)NCCCN2CCCC2)cc1Cl,n,n,n,n
COc1cccc(/C=N/N2CCN(C3c4ccccc4-c4ccccc43)CC2)c1O,x,x,n,x
O=C(COC(=O)c1cc(Cl)ccc1[N+](=O)[O-])Nc1cccc2ccccc12,n,n,n,n
CC(NC(=O)Nc1ccccc1)C(c1ccccc1)N1CCOCC1 (stereo not drawn),n,52,n,n
O=C(CSc1nc(-c2cccs2)cc(C(F)(F)F)n1)NCCCn1ccnc1,n,n,n,n
Cc1ccc(SCc2cc(=O)[nH]c(Nc3nc(C)c4ccc(C)cc4n3)n2)cc1,n,n,n,n
CN1CCN(C(=S)NC(=O)c2ccco2)CC1,n,n,n,n
COc1ccccc1N1CCN(C(c2cc3cc(C)ccc3[nH]c2=O)c2nnnn2C2CCCC2)CC1 (stereo not drawn),n,54,91,n
COc1ccc(CCNC(=O)c2ccc(CNS(=O)(=O)c3ccc(C(C)(C)C)cc3)cc2)cc1OC,n,n,n,n
COc1cc(SC)ccc1C(=O)Nc1ccc(Cl)cn1,n,n,86,n
CC(C)(C)NCc1cccn1-c1sc2c(c1C#N)CCCC2,n,78.4,n,n
Clc1ccc(N/N=C/c2cccnc2)cc1,59,62,n,n
O=C(Nc1cccc(C(F)(F)F)c1)N(Cc1ccc(Cl)cc1)CC(O)C(F)(F)F (stereo not drawn),83.9,95.9,74.2,n
Cc1ccc(OCc2nnc(SCC(=O)Nc3cccc4ccccc34)n2-c2ccccc2)cc1,n,95,n,n
SMILES,WT yeast gro inh,L major viab,CHOP inhibitor,Arbovirus anti
O=C(Nc1c(C(=O)Nc2cccc3ccccc23)cnn1-c1ccccc1)c1ccco1,n,n,n,n
Cc1cc(C(=O)N/N=C/c2ccc([N+](=O)[O-])o2)c(C)o1,x,x,n,x
CCOC(=O)c1ccc(NC(=S)Nc2cccc(C)n2)cc1,n,57,74,n
O=c1ccc(/C=C/c2ccccc2)nn1Cc1ccc(F)cc1,n,n,80,n
COc1cccc(OCC(=O)NNC(=S)Nc2ccc(Cl)cc2Cl)c1,n,n,n,n
CCOc1cc(S(=O)(=O)NC2CCCCCC2)ccc1F,n,n,75.9,n
CC(/C=N/n1c(-c2cc(C)[nH]n2)n[nH]c1=S)=C\c1ccco1,x,x,n,x
CNC(=O)/C(C#N)=C/c1c(N(Cc2ccccc2)Cc2ccccc2)nc2c(C)cccn2c1=O,n,72,n,n
CCCCc1n[nH]c(=S)n1Cc1ccc(Cl)cc1,n,n,n,n
CC1CC(C)CN(c2ncnc3c2cnn3C)C1 (stereo not drawn),n,n,n,n
CCCOc1ccc(C(=O)N2CCCC2C(=O)O)cc1 (stereo not drawn),n,n,n,n
COc1ccc(NC(=O)c2cc3c(=O)n(C)c4ccccc4c3s2)cc1OC,n,n,n,n
COC(=O)CNC(c1ccccc1)c1cc(Br)ccc1NC(=O)CNC(=O)OCc1ccccc1 (stereo not drawn),n,n,n,n
COc1ccccc1N1CCN(S(=O)(=O)c2ccc3nc(-c4ccccc4)[nH]c3c2)CC1,n,57,n,n
CC(C)CCNC(=O)c1sc2ccc(S(=O)(=O)N3CCCCC3)cc2c1N,n,n,n,n
Cc1ccc(Nc2nc(CSc3nnc(-c4ccccc4)n3C)cs2)cc1,n,95.3,n,n
COc1cc(OC)cc(C(=O)Nc2nc3ccccc3[nH]2)c1,n,64,n,n

# Assay outcomes deposited in PubChem BioAssay by several laboratories.
